11 molecules from ChEMBL document CHEMBL3988442, “University of Dundee, Small-Polar-MMV Screening Library” (2021) can be followed below.

For some of these results: Measured potencies and affinities stand elsewhere.

Parameters in all cases: scale not given: direction of the effect not stated beside the values
Experiment [1] concerns the target Protein translocase subunit SecA (Escherichia coli (strain K12)) (UniProt P10408). Briefly: Assay to Identify E. coli SecA ATPase Inhibitors. The class given is functional. The settings on record: 30 µM.
For experiment [2], the target named is T1, Ubiquitin-activating enzyme e1, putative (Leishmania donovani (strain BPK282A1)) (UniProt E9BSI1).
T1 sequence (whole entry): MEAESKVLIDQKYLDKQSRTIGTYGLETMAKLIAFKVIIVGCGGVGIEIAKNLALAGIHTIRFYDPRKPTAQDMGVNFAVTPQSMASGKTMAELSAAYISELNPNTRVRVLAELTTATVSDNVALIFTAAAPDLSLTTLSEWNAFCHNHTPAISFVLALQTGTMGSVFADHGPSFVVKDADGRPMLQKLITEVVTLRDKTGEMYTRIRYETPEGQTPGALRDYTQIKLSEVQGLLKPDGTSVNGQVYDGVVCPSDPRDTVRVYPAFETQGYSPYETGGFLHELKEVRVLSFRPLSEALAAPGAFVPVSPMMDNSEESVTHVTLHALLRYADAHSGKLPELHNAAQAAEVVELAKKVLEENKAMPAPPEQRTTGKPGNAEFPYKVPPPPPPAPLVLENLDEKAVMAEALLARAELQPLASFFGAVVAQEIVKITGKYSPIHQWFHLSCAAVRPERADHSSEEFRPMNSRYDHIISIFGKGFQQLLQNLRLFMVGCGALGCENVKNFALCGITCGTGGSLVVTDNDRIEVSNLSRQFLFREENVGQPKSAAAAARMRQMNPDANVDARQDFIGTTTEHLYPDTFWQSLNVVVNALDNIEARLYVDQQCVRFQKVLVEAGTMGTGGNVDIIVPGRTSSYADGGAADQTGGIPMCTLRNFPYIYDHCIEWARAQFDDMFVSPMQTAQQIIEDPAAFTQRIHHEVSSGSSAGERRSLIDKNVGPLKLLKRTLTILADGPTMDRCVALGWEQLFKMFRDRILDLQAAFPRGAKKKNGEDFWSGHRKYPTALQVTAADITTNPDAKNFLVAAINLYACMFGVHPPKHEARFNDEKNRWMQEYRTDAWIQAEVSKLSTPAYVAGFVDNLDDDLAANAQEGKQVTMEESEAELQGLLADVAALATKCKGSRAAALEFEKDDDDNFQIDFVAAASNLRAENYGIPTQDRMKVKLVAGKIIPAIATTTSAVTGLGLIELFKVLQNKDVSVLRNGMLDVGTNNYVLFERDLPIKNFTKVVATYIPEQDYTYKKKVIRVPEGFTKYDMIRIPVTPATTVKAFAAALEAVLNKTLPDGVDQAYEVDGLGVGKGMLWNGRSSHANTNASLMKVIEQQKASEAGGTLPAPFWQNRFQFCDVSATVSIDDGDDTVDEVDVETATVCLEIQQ
Briefly: Leishmania donovani Ubiquitin Activating Enzyme (LdE1). The class given is functional. The conditions noted are these: 30 µM.

In experiment [3] the target is AMP-activated protein kinase, AMPK (Homo sapiens) (UniProt P54646+O43741+P54619+Q9UGJ0+Q9Y478+Q13131+Q9UGI9). Briefly: AMP-dependent Kinase enzyme assay. An in vitro enzyme assay that detects ADP turnover that is directly proportional to AMPK activity. This uses naive AMPK that is activated during the assay with MK-8722. Type of experiment: functional. The conditions noted are these: 30 µM.

For experiment [4], the target named is Sialic acid-binding Ig-like lectin 9 (Homo sapiens) (UniProt Q9Y336). Briefly: Hs-Siglec9 ALPHAscreen SOP 20170721. The settings on record: 10 µM. On the technique in general: Alpha assays give light when donor and acceptor beads are brought close together.
Chain of Sialic acid-binding Ig-like lectin 9 (Homo sapiens) (Q9Y336 whole entry): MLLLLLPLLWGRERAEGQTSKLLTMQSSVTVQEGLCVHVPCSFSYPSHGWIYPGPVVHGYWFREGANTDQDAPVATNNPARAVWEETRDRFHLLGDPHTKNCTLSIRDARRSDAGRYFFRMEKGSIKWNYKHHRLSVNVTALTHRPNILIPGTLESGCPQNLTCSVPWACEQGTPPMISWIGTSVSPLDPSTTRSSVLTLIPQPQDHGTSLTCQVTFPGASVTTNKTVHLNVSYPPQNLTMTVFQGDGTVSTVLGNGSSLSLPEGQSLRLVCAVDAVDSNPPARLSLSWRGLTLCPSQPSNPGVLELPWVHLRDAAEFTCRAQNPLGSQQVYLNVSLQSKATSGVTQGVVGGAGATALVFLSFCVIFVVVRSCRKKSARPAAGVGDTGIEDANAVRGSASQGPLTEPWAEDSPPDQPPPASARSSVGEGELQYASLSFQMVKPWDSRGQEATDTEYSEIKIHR
The next experiment concerns Trypanosoma cruzi. Briefly: Trypanosoma cruzi phosphomannomutase and mannose-1-phosphate guanylyltransferase assay. Type of experiment: functional. The settings on record: 10 µM.
The target in experiment [5] is T2, Arginase-2, mitochondrial (Homo sapiens) (UniProt P78540).
T2 sequence (whole entry): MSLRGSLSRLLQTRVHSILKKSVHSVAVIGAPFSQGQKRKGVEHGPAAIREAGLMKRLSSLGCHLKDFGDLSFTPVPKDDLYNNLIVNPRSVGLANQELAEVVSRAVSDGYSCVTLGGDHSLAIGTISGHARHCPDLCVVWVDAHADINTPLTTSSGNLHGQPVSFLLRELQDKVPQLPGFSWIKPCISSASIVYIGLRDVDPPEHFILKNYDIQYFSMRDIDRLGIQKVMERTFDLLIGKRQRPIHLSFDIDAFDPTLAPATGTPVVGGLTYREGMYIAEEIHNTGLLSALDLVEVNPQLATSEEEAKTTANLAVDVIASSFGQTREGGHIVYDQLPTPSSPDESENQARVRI
Briefly: in vitro enzyme assay to detect the production of urea directly proportional to the activity of Arginase II. Also: in the data most compounds retested in dose-response had high values. The settings on record: 33.3 µM. Type of experiment: functional.

Experiment [6] concerns the target T3, Proteasome subunit beta (Trypanosoma cruzi) (UniProt O96673).
T3 sequence (whole entry): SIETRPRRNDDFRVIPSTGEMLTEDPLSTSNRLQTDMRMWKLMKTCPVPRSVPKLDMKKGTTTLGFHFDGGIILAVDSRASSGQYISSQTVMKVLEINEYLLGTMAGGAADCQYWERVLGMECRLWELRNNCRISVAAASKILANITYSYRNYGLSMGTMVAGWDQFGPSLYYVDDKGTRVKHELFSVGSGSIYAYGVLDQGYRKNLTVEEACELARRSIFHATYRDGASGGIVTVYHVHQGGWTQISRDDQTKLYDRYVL
Briefly: Trypanosoma cruzi proteasome chymotrypsin-like activity (TcProtChymo) assay. Also: in the data most compounds retested in dose-response had high values. The settings on record: 9.37 µM. Type of experiment: functional.

The species named for the next experiment is Homo sapiens. Briefly: To identify inhibition of the IFN signalling (Jak-Stat) pathway via expression of an eGFP reporter gene under the control of an IFN-stimulated response element (ISRE) containing MxA promoter. Type of experiment: functional. The conditions noted are these: 30 µM. A general note: A reporter such as luciferase makes a cellular process visible.

The target in experiment [7] is T4, Tyrosyl-tRNA synthetase, putative (Trypanosoma cruzi (strain CL Brener)) (UniProt Q4DSP6).
T4 sequence (whole entry): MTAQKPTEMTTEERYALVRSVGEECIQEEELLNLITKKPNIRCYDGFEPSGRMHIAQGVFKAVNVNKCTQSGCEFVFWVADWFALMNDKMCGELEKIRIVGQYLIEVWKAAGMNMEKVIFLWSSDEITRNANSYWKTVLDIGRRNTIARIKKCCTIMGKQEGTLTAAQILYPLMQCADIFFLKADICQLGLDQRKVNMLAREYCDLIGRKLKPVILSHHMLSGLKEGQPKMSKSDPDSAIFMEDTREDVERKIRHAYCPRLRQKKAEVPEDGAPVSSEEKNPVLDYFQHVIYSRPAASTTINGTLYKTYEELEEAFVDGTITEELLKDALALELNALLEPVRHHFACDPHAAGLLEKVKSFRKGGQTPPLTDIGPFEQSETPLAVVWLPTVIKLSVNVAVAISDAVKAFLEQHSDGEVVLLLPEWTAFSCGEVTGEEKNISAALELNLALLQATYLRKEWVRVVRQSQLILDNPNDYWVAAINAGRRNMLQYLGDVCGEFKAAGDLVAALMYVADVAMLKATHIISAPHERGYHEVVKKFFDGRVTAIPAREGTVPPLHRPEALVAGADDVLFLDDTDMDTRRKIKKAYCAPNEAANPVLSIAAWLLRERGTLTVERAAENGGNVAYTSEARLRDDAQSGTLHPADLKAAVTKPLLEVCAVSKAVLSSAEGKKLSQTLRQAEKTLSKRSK
Briefly: Trypanosoma cruzi tyrosyl tRNA synthetase (TcYRS) _High Tyrosine SOP. Also: in the data most compounds retested in dose-response had high values. The class given is functional. The conditions noted are these: 30 µM.

Experiment [8] addresses T4, Tyrosyl-tRNA synthetase, putative (Trypanosoma cruzi (strain CL Brener)). Briefly: Trypanosoma cruzi tyrosyl tRNA synthetase (TcYRS) SOP. The settings on record: 30 µM. The class given is functional.
Experiment [9] has as its target Chromo domain-containing protein 1 (Saccharomyces cerevisiae (strain ATCC 204508 / S288c) (Baker's yeast)) (UniProt P32657). Briefly: ScCHD-1 Enzyme Inhibition Assay. Also: in the data most compounds retested in dose-response had high values. The conditions noted are these: 30 µM. The class given is functional.

Chain of Chromo domain-containing protein 1 (Saccharomyces cerevisiae (strain ATCC 204508 / S288c) (Baker's yeast)) (P32657 whole entry, the tested form may be a part): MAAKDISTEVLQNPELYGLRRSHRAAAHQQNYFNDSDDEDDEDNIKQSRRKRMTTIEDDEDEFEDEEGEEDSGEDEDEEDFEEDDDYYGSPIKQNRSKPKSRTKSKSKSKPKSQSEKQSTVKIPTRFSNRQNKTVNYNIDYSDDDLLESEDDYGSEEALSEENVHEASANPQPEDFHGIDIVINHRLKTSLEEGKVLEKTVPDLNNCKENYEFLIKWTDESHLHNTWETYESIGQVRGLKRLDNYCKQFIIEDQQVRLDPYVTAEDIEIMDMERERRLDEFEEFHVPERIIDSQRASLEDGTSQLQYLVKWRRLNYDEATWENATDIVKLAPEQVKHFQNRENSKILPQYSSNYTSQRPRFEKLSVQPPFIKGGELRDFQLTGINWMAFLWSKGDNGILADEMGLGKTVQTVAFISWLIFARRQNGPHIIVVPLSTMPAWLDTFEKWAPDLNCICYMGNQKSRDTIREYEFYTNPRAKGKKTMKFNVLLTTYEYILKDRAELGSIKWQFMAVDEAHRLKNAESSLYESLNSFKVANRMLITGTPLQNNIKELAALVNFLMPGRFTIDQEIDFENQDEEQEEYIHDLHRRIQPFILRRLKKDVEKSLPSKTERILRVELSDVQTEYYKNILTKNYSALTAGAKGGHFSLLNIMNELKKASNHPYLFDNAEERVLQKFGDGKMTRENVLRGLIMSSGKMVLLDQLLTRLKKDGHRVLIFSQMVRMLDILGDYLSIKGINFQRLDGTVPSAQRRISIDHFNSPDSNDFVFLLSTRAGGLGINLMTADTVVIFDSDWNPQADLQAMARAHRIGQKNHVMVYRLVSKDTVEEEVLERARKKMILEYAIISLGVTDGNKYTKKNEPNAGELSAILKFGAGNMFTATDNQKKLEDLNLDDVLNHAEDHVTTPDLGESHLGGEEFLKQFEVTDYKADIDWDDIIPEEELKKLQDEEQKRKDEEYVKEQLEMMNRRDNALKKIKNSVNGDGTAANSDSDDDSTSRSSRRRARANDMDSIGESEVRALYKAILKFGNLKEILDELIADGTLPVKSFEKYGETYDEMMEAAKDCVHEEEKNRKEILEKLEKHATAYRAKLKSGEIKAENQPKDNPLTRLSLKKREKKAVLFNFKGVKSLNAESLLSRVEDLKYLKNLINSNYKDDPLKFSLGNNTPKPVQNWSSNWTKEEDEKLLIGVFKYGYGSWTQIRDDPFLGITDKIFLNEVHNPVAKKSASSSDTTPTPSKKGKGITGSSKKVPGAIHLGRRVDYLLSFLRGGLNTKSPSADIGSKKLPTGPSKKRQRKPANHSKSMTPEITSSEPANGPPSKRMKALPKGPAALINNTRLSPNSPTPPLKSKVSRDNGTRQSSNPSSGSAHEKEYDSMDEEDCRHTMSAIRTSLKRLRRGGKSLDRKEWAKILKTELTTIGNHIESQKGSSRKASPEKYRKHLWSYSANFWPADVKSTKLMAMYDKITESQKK
Chain of Protein translocase subunit SecA (Escherichia coli (strain K12)) (P10408 whole entry): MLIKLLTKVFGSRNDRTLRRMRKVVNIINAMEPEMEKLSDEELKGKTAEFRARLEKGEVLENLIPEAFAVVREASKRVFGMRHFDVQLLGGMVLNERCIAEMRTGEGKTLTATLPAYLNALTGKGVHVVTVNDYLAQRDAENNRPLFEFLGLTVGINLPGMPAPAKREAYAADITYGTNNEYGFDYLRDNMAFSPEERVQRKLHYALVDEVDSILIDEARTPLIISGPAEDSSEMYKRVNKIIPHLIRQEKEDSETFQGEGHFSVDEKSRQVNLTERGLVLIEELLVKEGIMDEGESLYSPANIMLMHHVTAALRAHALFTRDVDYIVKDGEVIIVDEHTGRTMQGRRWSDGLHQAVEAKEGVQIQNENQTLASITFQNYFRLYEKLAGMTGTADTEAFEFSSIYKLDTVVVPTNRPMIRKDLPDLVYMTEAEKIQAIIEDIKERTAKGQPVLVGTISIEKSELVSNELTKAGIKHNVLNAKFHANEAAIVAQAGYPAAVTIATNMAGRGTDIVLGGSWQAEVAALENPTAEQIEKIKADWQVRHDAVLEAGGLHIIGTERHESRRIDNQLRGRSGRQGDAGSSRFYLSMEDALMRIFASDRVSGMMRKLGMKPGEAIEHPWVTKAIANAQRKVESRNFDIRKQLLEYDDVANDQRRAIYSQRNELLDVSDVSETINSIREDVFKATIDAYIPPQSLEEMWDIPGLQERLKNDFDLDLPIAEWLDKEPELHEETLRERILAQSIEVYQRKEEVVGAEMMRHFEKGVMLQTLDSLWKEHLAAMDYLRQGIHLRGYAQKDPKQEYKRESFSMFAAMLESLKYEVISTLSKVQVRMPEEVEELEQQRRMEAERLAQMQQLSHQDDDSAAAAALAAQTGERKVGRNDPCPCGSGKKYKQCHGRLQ

Turning to `O=C(c1cccnc1O)N(Cc1ccsc1)CC1CCCO1` (stereo unspecified), the Percent Effect in [1] is 0.332%; in experiment [2], 13.5%; in experiment [3], -1.43%; in [4] it was 6.53%; in the experiment with Trypanosoma cruzi, 4.63%; in experiment [5], 12.9%. Also, the Percent Effect in experiment [6] is 12.6%; in the experiment filed under Homo sapiens, 15.9%; in experiment [7] it was 5.82%; in [8], 17.1%; in experiment [9], -0.939%.

`Cc1cccc(OCCC(=O)N2CCN(S(=O)(=O)N(C)C)CC2)c1C`: the Percent Effect is 1.47% in experiment [1]; 22.8% in experiment [2]; -5.81% in experiment [3]; -9.44% in experiment [4]; 0.661% in the experiment on Trypanosoma cruzi; -3.42% in experiment [5]. Also, the Percent Effect in experiment [6] was 8.93%; in the experiment filed under Homo sapiens, 39.5%; in [7], 4.43%; in experiment [8], 16.5%; in [9], -13.5%.

With `O=C(C1CCC1)N1CCN(c2snc3ccccc23)CC1`, the Percent Effect is -4.56% in [1]; 1.27% in [2]; 21% in [3]; -7.26% in experiment [4]; -0.718% with Trypanosoma cruzi; 9.25% in experiment [5]. Also, the Percent Effect was 5.83% in experiment [6]; 25.3% in the experiment filed under Homo sapiens; -4.17% in experiment [7]; -12.7% in experiment [8]; -2% in experiment [9].

With `CNC(=O)Cc1ccc(NC(=O)NC(C)C(C)C)cc1` (stereo unspecified), the Percent Effect was -2.02% in [1]; 10.5% in experiment [2]; 3.68% in experiment [3]; 1.41% in [4]; 1.66% with Trypanosoma cruzi; 0% in [5]. Further, the Percent Effect in experiment [6] is 8.53%; in the experiment filed under Homo sapiens, -8.18%; in experiment [7], 4.25%; in [8], 15.6%; in experiment [9] it was -3.23%.

Take `O=C1CN(Cc2nnc(-c3ccc(Br)o3)o2)CCN1`: the Percent Effect in [1] is -0.248%; in experiment [2], 4.17%; in experiment [3], -1.21%; in experiment [4], -1.55%; in the experiment on Trypanosoma cruzi it was 0.486%; in experiment [5], 1.32%. The Percent Effect was 21.2% in [6]; -4.7% in the experiment filed under Homo sapiens; 7.37% in experiment [7]; 0% in [8]; -3.99% in [9].

Turning to `CCn1ccnc1CN1CCN(Cc2ccc(C#N)cc2)CC1`, the Percent Effect is -5.95% in experiment [1]; 21.1% in experiment [2]; -10.9% in experiment [3]; -5.15% in experiment [4]; 9.96% in the experiment with Trypanosoma cruzi; -4.6% in experiment [5]. Moreover, the Percent Effect in experiment [6] is 15.9%; in the experiment listed under Homo sapiens it was 19.8%; in experiment [7] it was 3.43%; in experiment [8], 19.5%; in experiment [9] it was -11.6%.

As to `O=C(c1cnc(-c2cccs2)s1)N1CCCN2CCCC2C1` (stereo unspecified), the Percent Effect in [1] was -2%; in experiment [2], 5.41%; in [3], -8.71%; in experiment [4], -6.92%; in the experiment on Trypanosoma cruzi, -2.36%; in experiment [5] it was -16%. For the same molecule, the Percent Effect in [6] is 12.6%; in the experiment filed under Homo sapiens, -1.67%; in experiment [7], 4.43%; in experiment [8], 23.5%; in experiment [9] it was -7.67%.

For the molecule `COCCO[C@@H]1CCN(C(=O)c2ccc(C)o2)[C@@H]1Cc1cccnc1`, the Percent Effect was -5.36% in [1]; 0% in experiment [2]; 9.87% in experiment [3]; -4.82% in experiment [4]; -3.91% in the experiment on Trypanosoma cruzi; 4.17% in experiment [5]. The Percent Effect in [6] was 8.03%; in the experiment filed under Homo sapiens, 2.29%; in experiment [7] it was 5.94%; in experiment [8], 8.54%; in experiment [9], -1.12%.

As for `Cc1nc(CC(=O)N2CCCN(c3ccc(C#N)cc3)CC2)cs1`, the Percent Effect was -2.43% in experiment [1]; 0% in experiment [2]; 5.74% in experiment [3]; -0.961% in [4]; -5.55% in the experiment on Trypanosoma cruzi; -4.73% in [5]. Also, the Percent Effect in experiment [6] was 14.5%; in the experiment listed under Homo sapiens it was 2.28%; in experiment [7] it was 2.13%; in experiment [8], 5.2%; in experiment [9], -1.52%.

For `CC(NC(=O)NCCCN(C)S(C)(=O)=O)c1ccncc1` (stereo unspecified), the Percent Effect was -0.684% in experiment [1]; 8.86% in experiment [2]; 5.26% in experiment [3]; -2.69% in experiment [4]; -2.77% in the experiment on Trypanosoma cruzi; 5.38% in experiment [5]. The Percent Effect in experiment [6] is 10.8%; in the experiment filed under Homo sapiens, 1.71%; in experiment [7] it was 12.5%; in experiment [8] it was 20.2%; in experiment [9], -14.2%.

For the molecule `COCCc1noc(CN2CCN(CC(O)c3ccccc3)CC2)n1` (stereo unspecified), the Percent Effect in experiment [1] is -7.76%; in [2], 6.33%; in [3], 4.46%; in [4], -0.576%; in the experiment with Trypanosoma cruzi, -1.54%; in experiment [5], 1.07%. The Percent Effect was 6.69% in experiment [6]; 12% in the experiment filed under Homo sapiens; 11.5% in experiment [7]; 10.1% in [8]; -14.9% in experiment [9].
